In the supplement of paper PMC7801607:

Key:
[1] = test system: CHO; assay: % viability of CHO cells (MTT); higher = less toxic; details: 48 h
Method in brief: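 For 48 h, attached CHO cells (10^6 cells/well, 200 µL, seeded the night before) were kept in fresh medium carrying compound at 2 or 20 µM. A colorimetric tetrazolium (MTT) assay then gave survival as percent viability versus untreated cells.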

[2] = test system: HepG2-A16-CD81; assay: % inhibition of HepG2 viability (CellTiter-Glo); higher = more toxic; details: 5 µM;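 note: HepG2-A16-CD81 hepatoma cells plated as in the liver-stage assay but without sporozoites, with DMSO wells as negative and 25 µM puromycin as positive control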
[3] = test system: Plasmodium falciparum NF54 stage IV/V gametocytes; assay: % inhibition of gametocyte viability (PrestoBlue); higher = more inhibition; details: 48 h
Method in brief: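 Stage IV/V NF54 gametocytes at 2% gametocytaemia and 5% haematocrit (100 µL/well) were treated with compound at 1 or 5 µM and incubated for 48 h at 37 °C under stationary, hypoxic conditions. PrestoBlue (10 µL) was then added for 2 h, and fluorescence at 612 nm was read on 70 µL of transferred supernatant. Percent inhibition of gametocyte viability was normalised to vehicle and kill controls within one run.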

[4] = test system: Plasmodium falciparum NF54 asexual blood stage; assay: % inhibition of asexual blood stage proliferation (pLDH); higher = more inhibition; details: 72 h
Method in brief: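 Plasmodium falciparum NF54 ring-stage cultures (1% haematocrit, 2% parasitaemia) were incubated with compound at 2 or 20 µM for 72 h at 37 °C under 4% CO2, 3% O2 and 93% N2. Survival was read at 620 nm with the parasite lactate dehydrogenase assay. Results were reported as percent inhibition of asexual proliferation relative to controls.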

[5] = test system: Plasmodium falciparum NF54 stage IV/V gametocytes; assay: % inhibition of gametocyte viability (ATP bioluminescence); higher = more inhibition; details: 24 h
Method in brief: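 Stage IV/V NF54 gametocytes from density gradients (30,000 per well, 96-well plates) were incubated with compound at 1 or 5 µM for 24 h at 37 °C. A single run supplied percent inhibition of gametocyte viability, based on ATP measured with Promega BacTiter Glo and normalised to control wells.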

[6] = test system: Plasmodium falciparum NF54 stage IV/V gametocytes; assay: % inhibition of gametocyte viability (luciferase reporter); higher = more inhibition; details: 48 h
Method in brief: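 Stage IV/V gametocytes of the NF54-Pfs16-GFP-Luc line (2% gametocytaemia, 2% haematocrit) were exposed to compound at 1 or 5 µM. Incubation was 48 h at 37 °C, stationary and hypoxic. Luminescence was read on 30 µL lysate plus 30 µL Promega luciferin substrate on a GloMax-Multi+ reader with 10 s integration. Percent inhibition was normalised to DMSO and kill controls from a single run.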

SMILES	% viability of CHO cells ([1]; 2 µM) [%]	% viability of CHO cells ([1]; 20 µM) [%]	% inhibition of HepG2 viability [2] [%]	% inhibition of gametocyte viability ([3]; 1 µM) [%]	% inhibition of gametocyte viability ([3]; 5 µM) [%]	% inhibition of asexual blood stage proliferation ([4]; 2 µM) [%]	% inhibition of asexual blood stage proliferation ([4]; 20 µM) [%]	% inhibition of gametocyte viability ([5]; 1 µM) [%]	% inhibition of gametocyte viability ([5]; 5 µM) [%]	% inhibition of gametocyte viability ([6]; 1 µM) [%]	% inhibition of gametocyte viability ([6]; 5 µM) [%]
CC#C[C@]1(O)CC[C@H]2[C@@H]3CCC4=CC(=O)CCC4=C3[C@@H](c3ccc(N(C)C)cc3)C[C@@]21C	89.5	130	0.01	< 0	< 0	15.1	53.8	< 0	< 0	2.32	< 0
CCN(CC)CCn1c(=N)n(CC(O)COc2ccc(Cl)cc2Cl)c2ccccc21 (centres undefined)	98.9	0.284	2.98	< 0	< 0	95.4	101	82.2	90.7	< 0	91.6
CC[C@@H](CO)NCCN[C@@H](CC)CO	85	50.4	-1.81	< 0	25	42.9	37.6	0.155	0.768	< 0	< 0
Cc1cc(C2CCCCC2)n(O)c(=O)c1	95.2	69.7	13.4	< 0	58.2	9.8	77.8	36.1	< 0	< 0	< 0
O=[N+]([O-])c1ccc2c(CCc3c[nH]c4ccccc34)c[nH]c2c1	101	143	0.942	< 0	28	61.5	92.7	< 0	< 0	< 0	< 0
Cc1cc(NS(=O)(=O)c2ccc(-c3ccc(F)cc3F)cc2)no1	95.4	116	1.14	2.55	66.2	-0.00494	-3.92	0.517	< 0	< 0	< 0
NC[C@H]1O[C@H](O[C@H]2[C@H](O)[C@@H](O[C@H]3O[C@H](CO)[C@@H](O)[C@H](N)[C@H]3O)[C@H](N)C[C@@H]2N)[C@H](N)C[C@@H]1O	111	8.4	-3.85	< 0	1.53	-2.54	18.7	< 0	< 0	< 0	6.32
CS(=O)(=O)c1ccc(Oc2ccc(Cl)cc2)cc1	98.9	121	-1.85	21.5	13.8	28.1	69.1	< 0	< 0	< 0	< 0
c1cnc(NCc2ccc(CNc3ncccn3)cc2)nc1	85.1	77.7	-9.29	9.96	14.8	13.7	35.1	< 0	< 0	3.69	< 0
Cc1c(N)cccc1Cn1ccc(OCCc2cccs2)cc1=O	240	54.9	5.54	< 0	< 0	6.4	22.2	0.516	< 0	< 0	< 0
Cn1cc(NC(=O)c2cc(NC(=O)c3ccc(/C=C/c4cnc5ccccc5c4)cc3)cn2C)cc1C(=O)NCCN1CCOCC1	34.6	14.9	-5.82	18.3	55.1	68.7	94	22.3	15.5	64.1	67.1
O=S(=O)(Nc1cccc2cccnc12)c1ccccc1	85	121	5.35	4.79	< 0	8.89	70	< 0	< 0	< 0	< 0
Nc1nc(N)c2c(Sc3ccccc3)cccc2n1	107	100	13.7	< 0	4.25	47.8	77.9	< 0	2.83	< 0	< 0
CCc1cc(Cc2cnc(N)nc2N)cc2c1N(C)CCC2C (centres undefined)	96.1	110	7.88	< 0	< 0	16.7	95.1	< 0	< 0	< 0	< 0
Cc1ncc([N+](=O)[O-])n1CC(O)CN1CCOCC1 (centres undefined)	106	55.4	-2.47	< 0	< 0	30.7	75.1	< 0	< 0	0.715	1.52
Cn1cncc1[C@@](N)(c1ccc(Cl)cc1)c1ccc2c(c1)c(-c1cccc(Cl)c1)cc(=O)n2C	94.8	47.9	31.9	21.7	31.8	51.2	75.9	15.7	16.3	0.69	< 0
O=C(O)c1ccc(-c2ccc(O[C@H]3O[C@H](CO)[C@@H](O)[C@H](O)[C@@H]3O)cc2)cc1	94	102	-2.59	< 0	3.77	0.633	16.6	< 0	< 0	< 0	12.4
C[C@@H](c1nc(-c2ccc(C#N)cc2)cs1)[C@](O)(Cn1cncn1)c1ccc(F)cc1F	92.5	99.8	3.07	12.4	15	-2.05	34.3	2.16	< 0	< 0	< 0
Cc1ccc(NC(=O)c2ccc(CN3CCN(C)CC3)cc2)cc1Nc1nccc(-c2cccnc2)n1	87.6	50.2	6.65	< 0	< 0	60.6	98.3	< 0	< 0	0.104	< 0
